The supplement of paper PMC10849652
Of roughly 8,800 targets only a part is listed; those with a hit were picked by preference. About 0.5% of all pairs of compound and target were hits. A number with no mark means an inactive call.

How the values were obtained:
Test in all cases: log2 fold change, soluble protein after heating vs DMSO (PISA); higher = thermal stabilisation; K562 lysate, 10 uM; active = over 0.2 and 3.5 SD of the protein, either way, in both replicates (recomputed)
vemurafenib = compound: CCCS(=O)(=O)Nc1ccc(F)c(C(=O)c2c[nH]c3ncc(-c4ccc(Cl)cc4)cc23)c1F [vemurafenib]
How it was run: (§1)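 K562 pellets were dounce-homogenised in PBS pH 7.4 containing 1 mM MgCl2, and the crude extract, at 1 mg/mL protein, was exposed to 10 μM compound for 30 min. Aliquots were heated for 3 min across 48°C-58°C, pooled, brought to 0.5% NP-40 at 4°C and spun at 21,000xg for 90 min, with the supernatant taken as soluble protein. TMTpro 16plex LC-MS/MS with equalised channel sums quantified that protein. Values are log-two fold changes in thermal stability relative to solvent controls, taken from duplicates.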

[1] = compound: CCCS(=O)(=O)Nc1ccc(F)c(C(=O)c2c[nH]c3ncc(Cl)cc23)c1F
How it was run: as §1

barasertib = compound: CCN(CCCOc1ccc2c(Nc3cc(CC(=O)Nc4cccc(F)c4)[nH]n3)ncnc2c1)CCOP(=O)(O)O [barasertib]
How it was run: as §1

[2] = compound: CC[C@@H]1C(=O)N(C)c2cnc(Nc3ccc(C(=O)NC4CCN(C)CC4)cc3OC)nc2N1C1CCCC1
How it was run: as §1

volasertib = compound: CC[C@@H]1C(=O)N(C)c2cnc(Nc3ccc(C(=O)N[C@H]4CC[C@H](N5CCN(CC6CC6)CC5)CC4)cc3OC)nc2N1C(C)C [volasertib]
How it was run: as §1

[3] = compound: CCn1c(C(=O)N(C2CC2)C2CC2)cc2c3c(ncn3C)c(Nc3cc(C)n(C)n3)nc21
How it was run: as §1

[4] = compound: CCn1cc(-c2ccnc3[nH]c(-c4cccc(CN(C)C)c4)cc23)c(-c2ccc(NC(=O)N(C)C)cc2)n1
How it was run: as §1

[5] = compound: CN1CCC(CNc2ccc3ncc(-c4cccc(OC(F)(F)F)c4)n3n2)CC1
How it was run: as §1

saracatinib = compound: CN1CCN(CCOc2cc(OC3CCOCC3)c3c(Nc4c(Cl)ccc5c4OCO5)ncnc3c2)CC1 [saracatinib]
How it was run: as §1

sotrastaurin = compound: CN1CCN(c2nc(C3=C(c4c[nH]c5ccccc45)C(=O)NC3=O)c3ccccc3n2)CC1 [sotrastaurin]
How it was run: as §1

alvocidib = compound: CN1CC[C@H](c2c(O)cc(O)c3c(=O)cc(-c4ccccc4Cl)oc23)[C@H](O)C1 [alvocidib]
How it was run: as §1

Tubastatin A = compound: CN1CCc2c(c3ccccc3n2Cc2ccc(C(=O)NO)cc2)C1 [Tubastatin A]
How it was run: as §1

[6] = compound: CNC(=O)C1=CC=CC=C1NC2=NC(=NC=C2Cl)NC3=C(C=C(C=C3)N4CCOCC4)OC
How it was run: as §1

defactinib = compound: CNC(=O)c1ccc(Nc2ncc(C(F)(F)F)c(NCc3nccnc3N(C)S(C)(=O)=O)n2)cc1 [defactinib]
How it was run: as §1

[7] = compound: CNc1nc(-c2ccc3c(N)n[nH]c3c2)cc(N2C[C@@H](C(=O)NC3CCCCC3)CC[C@H]2C)n1
How it was run: as §1

encorafenib = compound: COC(=O)N[C@@H](C)CNc1nccc(-c2cn(C(C)C)nc2-c2cc(Cl)cc(NS(C)(=O)=O)c2F)n1 [encorafenib]
How it was run: as §1

[8] = compound: COC(=O)[C@H](CCSC)NC(=O)C1=C(C=C(C=C1)NC[C@H](CS)N)C2=CC=CC=C2
How it was run: as §1

alisertib = compound: COc1cc(Nc2ncc3c(n2)-c2ccc(Cl)cc2C(c2c(F)cccc2OC)=NC3)ccc1C(=O)O [alisertib]
How it was run: as §1

[9] = compound: COc1cc2nc(-c3cc(F)ccc3O)nc(N[C@@H]3CNC[C@H]3C(C)(C)O)c2cc1OC
How it was run: as §1

gefitinib = compound: COc1cc2ncnc(Nc3ccc(F)c(Cl)c3)c2cc1OCCCN1CCOCC1 [gefitinib]
How it was run: as §1

Chain of UniProt P25098 (P25098 whole entry, looked up): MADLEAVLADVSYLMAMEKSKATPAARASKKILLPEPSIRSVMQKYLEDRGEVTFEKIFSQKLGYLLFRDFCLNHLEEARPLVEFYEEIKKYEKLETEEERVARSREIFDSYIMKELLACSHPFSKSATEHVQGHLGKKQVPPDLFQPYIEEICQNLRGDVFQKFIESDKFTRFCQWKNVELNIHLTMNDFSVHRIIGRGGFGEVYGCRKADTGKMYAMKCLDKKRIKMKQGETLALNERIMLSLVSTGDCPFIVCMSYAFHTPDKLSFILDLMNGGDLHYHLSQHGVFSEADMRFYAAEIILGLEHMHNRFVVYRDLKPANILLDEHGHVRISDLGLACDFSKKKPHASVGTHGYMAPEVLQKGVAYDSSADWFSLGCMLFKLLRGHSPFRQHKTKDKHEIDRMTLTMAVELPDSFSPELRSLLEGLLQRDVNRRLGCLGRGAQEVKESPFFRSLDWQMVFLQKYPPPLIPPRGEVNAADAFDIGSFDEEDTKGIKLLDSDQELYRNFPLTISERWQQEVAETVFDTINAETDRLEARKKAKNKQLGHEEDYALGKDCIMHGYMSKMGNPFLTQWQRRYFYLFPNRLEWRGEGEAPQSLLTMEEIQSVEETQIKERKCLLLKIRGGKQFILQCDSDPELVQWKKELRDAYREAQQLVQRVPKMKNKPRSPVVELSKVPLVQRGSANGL
Chain of UniProt Q9Y2X7 (Q9Y2X7 whole entry, looked up): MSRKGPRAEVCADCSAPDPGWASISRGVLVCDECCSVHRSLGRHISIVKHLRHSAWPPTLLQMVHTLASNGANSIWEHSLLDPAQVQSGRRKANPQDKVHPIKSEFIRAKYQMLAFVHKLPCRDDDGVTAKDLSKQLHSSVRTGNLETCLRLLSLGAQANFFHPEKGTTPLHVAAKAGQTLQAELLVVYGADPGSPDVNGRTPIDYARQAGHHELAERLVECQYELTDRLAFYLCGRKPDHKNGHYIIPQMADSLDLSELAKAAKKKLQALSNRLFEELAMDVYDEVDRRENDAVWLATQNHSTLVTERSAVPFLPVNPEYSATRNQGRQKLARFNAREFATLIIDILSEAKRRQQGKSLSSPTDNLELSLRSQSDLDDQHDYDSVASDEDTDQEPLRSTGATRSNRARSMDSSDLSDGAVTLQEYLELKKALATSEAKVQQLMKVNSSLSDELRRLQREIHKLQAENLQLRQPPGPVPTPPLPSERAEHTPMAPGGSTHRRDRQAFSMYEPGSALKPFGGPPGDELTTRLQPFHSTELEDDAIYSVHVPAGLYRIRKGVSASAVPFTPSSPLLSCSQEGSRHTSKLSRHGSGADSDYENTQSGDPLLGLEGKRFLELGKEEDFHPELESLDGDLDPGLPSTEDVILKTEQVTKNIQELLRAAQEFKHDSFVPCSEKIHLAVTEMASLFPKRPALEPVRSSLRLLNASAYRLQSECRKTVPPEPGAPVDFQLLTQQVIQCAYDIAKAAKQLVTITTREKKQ
Chain of UniProt Q6NT76 (Q6NT76 whole entry, looked up): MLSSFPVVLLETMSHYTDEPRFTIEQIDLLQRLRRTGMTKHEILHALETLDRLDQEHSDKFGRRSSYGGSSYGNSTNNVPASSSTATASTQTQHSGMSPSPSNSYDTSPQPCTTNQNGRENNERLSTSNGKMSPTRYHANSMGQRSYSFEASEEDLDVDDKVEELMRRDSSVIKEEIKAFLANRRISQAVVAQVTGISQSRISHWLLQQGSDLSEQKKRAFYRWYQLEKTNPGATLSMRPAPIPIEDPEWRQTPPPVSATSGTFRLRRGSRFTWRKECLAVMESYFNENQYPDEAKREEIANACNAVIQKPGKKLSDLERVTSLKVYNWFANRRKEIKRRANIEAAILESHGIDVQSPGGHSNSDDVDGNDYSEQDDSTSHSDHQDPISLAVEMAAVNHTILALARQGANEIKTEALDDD
Chain of UniProt Q8TDG4 (Q8TDG4 whole entry, looked up): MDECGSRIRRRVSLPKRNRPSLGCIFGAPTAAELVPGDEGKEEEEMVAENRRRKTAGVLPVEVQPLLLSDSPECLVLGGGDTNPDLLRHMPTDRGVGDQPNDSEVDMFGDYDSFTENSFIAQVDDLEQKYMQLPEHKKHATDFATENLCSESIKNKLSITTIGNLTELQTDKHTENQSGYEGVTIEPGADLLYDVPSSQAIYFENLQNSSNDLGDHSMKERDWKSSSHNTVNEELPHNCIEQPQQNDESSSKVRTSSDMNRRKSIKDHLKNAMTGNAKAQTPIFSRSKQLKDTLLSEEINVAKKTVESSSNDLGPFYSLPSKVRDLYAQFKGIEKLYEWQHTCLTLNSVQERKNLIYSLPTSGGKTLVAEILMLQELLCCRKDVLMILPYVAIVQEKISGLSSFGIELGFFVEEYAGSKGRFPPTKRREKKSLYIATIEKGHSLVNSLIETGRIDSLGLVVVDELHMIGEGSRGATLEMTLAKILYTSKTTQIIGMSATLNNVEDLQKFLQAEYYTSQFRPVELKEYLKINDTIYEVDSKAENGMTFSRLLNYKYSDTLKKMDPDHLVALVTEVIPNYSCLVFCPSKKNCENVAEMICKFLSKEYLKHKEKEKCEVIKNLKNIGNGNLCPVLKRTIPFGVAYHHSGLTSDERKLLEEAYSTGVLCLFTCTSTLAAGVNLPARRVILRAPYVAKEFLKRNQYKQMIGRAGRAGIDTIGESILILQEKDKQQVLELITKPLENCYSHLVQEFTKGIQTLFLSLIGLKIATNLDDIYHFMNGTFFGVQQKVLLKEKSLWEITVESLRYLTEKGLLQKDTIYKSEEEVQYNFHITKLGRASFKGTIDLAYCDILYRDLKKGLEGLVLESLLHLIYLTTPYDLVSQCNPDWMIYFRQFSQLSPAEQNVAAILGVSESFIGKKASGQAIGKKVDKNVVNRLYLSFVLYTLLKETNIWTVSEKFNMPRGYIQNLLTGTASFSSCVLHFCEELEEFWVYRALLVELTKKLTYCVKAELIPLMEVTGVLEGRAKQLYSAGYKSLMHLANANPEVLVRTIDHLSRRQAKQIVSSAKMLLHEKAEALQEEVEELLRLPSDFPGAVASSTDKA
Chain of UniProt Q14103 (Q14103 whole entry, looked up): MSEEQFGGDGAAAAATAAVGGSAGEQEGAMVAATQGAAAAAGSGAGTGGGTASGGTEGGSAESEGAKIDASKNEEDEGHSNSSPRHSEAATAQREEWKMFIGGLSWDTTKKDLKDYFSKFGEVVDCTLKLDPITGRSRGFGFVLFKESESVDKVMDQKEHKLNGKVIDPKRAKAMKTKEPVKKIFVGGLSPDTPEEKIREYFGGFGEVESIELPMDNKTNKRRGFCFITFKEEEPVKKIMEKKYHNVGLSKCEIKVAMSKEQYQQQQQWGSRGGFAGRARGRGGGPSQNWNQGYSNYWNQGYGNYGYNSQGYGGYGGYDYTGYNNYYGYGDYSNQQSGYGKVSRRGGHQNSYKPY
Chain of UniProt Q01628 (Q01628 whole entry, looked up): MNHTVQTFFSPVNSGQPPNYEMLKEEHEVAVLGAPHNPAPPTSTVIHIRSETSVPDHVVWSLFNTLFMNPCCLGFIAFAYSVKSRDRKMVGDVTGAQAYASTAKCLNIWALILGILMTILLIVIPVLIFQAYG
Chain of UniProt Q9Y223 (Q9Y223 whole entry, looked up): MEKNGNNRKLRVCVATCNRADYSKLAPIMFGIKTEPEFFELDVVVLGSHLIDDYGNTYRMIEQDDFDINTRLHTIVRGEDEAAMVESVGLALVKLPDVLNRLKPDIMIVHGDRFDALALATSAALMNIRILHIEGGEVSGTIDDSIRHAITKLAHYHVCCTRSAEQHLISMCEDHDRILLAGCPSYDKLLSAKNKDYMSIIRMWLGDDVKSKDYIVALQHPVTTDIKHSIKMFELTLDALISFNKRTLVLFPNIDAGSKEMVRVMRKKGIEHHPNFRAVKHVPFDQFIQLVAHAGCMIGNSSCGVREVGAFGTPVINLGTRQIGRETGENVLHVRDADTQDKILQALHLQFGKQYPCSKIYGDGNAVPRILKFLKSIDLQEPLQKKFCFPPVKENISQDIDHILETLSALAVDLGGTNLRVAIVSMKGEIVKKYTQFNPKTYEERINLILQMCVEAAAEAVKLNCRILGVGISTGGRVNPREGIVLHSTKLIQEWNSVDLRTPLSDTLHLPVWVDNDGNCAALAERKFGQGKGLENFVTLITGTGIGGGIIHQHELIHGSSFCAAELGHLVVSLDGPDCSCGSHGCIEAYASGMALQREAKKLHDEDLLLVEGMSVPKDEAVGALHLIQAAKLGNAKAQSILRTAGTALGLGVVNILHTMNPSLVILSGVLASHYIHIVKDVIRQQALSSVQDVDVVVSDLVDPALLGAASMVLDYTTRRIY
Chain of UniProt A6NDN3 (A6NDN3 whole entry, looked up): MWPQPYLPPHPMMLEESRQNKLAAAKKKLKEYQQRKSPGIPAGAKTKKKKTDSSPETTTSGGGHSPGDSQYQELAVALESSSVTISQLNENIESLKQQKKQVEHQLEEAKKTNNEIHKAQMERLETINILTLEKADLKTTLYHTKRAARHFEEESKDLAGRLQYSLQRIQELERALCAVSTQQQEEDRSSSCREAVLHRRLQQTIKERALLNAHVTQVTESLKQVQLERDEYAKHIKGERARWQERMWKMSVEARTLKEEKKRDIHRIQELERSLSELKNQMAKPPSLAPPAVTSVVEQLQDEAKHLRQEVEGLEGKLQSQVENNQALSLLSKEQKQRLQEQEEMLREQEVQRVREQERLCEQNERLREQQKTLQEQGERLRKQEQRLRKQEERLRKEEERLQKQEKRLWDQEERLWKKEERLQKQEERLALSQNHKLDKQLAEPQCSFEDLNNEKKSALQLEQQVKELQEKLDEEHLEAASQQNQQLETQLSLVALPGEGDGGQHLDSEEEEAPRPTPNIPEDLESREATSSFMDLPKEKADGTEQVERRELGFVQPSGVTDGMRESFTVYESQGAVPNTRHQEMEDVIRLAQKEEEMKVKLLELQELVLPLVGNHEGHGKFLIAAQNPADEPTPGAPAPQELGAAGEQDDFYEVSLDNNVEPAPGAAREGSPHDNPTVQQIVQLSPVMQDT

Row | Target | log2 fold change (vemurafenib) | log2 fold change [1] | log2 fold change (barasertib) | log2 fold change [2] | log2 fold change (volasertib) | log2 fold change [3] | log2 fold change [4] | log2 fold change [5] | log2 fold change (saracatinib) | log2 fold change (sotrastaurin) | log2 fold change (alvocidib) | log2 fold change (Tubastatin A) | log2 fold change [6] | log2 fold change (defactinib) | log2 fold change [7] | log2 fold change (encorafenib) | log2 fold change [8] | log2 fold change (alisertib) | log2 fold change [9] | log2 fold change (gefitinib)
1 | IFITM3 (UniProt Q01628) | -0.046 | 0.079 | 0.342 | -0.06 | -0.025 | 0.026 | -0.11 | 0.112 | -0.041 | 0.052 | -0.001 | -0.329 | 0.01 | 0.118 | 0.042 | 0.043 | -0.142 | 0.109 | -0.137 | 0.291
2 | HMBOX1 isoform 5 (UniProt Q6NT76) | 0.028 | -0.086 | -0.001 | 0.122 | -0.059 | -0.038 | -0.043 | -0.071 | -0.003 | -0.013 | -0.078 | -0.003 | -0.005 | 0.012 | 0.066 | -0.037 | -0.016 | -0.156 | 0.02 | -0.091
3 | HNRNPD isoform 3 (UniProt Q14103) | 0.024 | -0.028 | -0.033 | 0.128 | 0.014 | 0.077 | -0.077 | -0.023 | 0.048 | -0.066 | 0.017 | 0.008 | 0.004 | 0.117 | 0.146 | 0.036 | 0.016 | 0.024 | 0.001 | 0.113
4 | HELQ (UniProt Q8TDG4) | 0.12 | -0.064 | 0.036 | 0.048 | 0.01 | -0.044 | 0.038 | -0.104 | -0.058 | 0.057 | 0.059 | -0.016 | 0.045 | 0.037 | 0.054 | 0.046 | 0.09 | 0.132 | -0.041 | -0.177
5 | KARS1 (UniProt Q15046) | 0.003 | -0.002 | 0.002 | -0.072 | -0.026 | 0.024 | 0.046 | -0.052 | 0.004 | 0.004 | 0.027 | -0.01 | -0.037 | 0 | -0.035 | -0.028 | 0.379 (active) | 0.012 | -0.011 | -0.022
6 | ITPKA (UniProt P23677) | -0.007 | 0.019 | 0.041 | -0.105 | -0.065 | -0.03 | 0 | 0.054 | 0.013 | -0.045 | -0.001 | -0.194 | -0.017 | 0.017 | 0.015 | -0.021 | 0.375 (active) | -0.004 | 0 | 0.011
7 | KBTBD4 isoform 2 (UniProt Q9NVX7) | 0 | 0.021 | 0.013 | 0.063 | -0.022 | 0.031 | -0.04 | -0.032 | 0.086 | 0.032 | -0.064 | -0.048 | -0.016 | 0.024 | 0.193 | 0.048 | -0.08 | -0.098 | -0.046 | 0.121
8 | IMMT (UniProt C9J406) | -0.018 | -0.036 | -0.105 | 0.098 | -0.015 | 0.018 | -0.464 | -0.037 | 0.074 | 0.02 | -0.027 | -0.076 | -0.162 | 0.075 | 0.008 | -0.085 | -0.166 | -0.031 | -0.073 | -0.052
9 | HSP90AA4P (UniProt Q58FG1) | -0.002 | 0 | 0.377 | 0.006 | 0.005 | -0.076 | 0.26 | 0.041 | -0.03 | 0.033 | -0.228 | 0.052 | -0.081 | -0.213 | -0.046 | -0.022 | 0.123 | -0.012 | 0.068 | 0.042
10 | GRK2 (UniProt P25098) | -0.019 | 0.016 | -0.006 | -0.08 | -0.05 | 0.003 | -0.054 | -0.016 | -0.009 | 0.01 | 0.001 | -0.08 | 0.068 | 0.106 | 0.044 | 0.001 | 0.086 | -0.042 | 0.066 | -0.041
11 | GIT1 (UniProt Q9Y2X7) | -0.073 | 0.028 | -0.008 | -0.044 | -0.043 | -0.007 | 0.132 | 0.046 | 0 | 0.012 | 0.015 | -0.04 | 0.022 | 0.023 | -0.084 | 0.002 | 0.026 | 0.05 | -0.011 | -0.031
12 | GNE isoform 2 (UniProt Q9Y223) | 0.024 | 0.027 | 0.03 | -0.107 | -0.095 | 0.039 | 0.008 | -0.053 | -0.003 | -0.029 | 0.028 | -0.12 | 0.016 | -0.011 | -0.024 | -0.008 | 0.176 | 0.041 | 0.026 | -0.014
13 | HAUS5 (UniProt O94927) | 0.004 | 0.048 | -0.02 | -0.038 | -0.016 | 0.026 | 0.01 | -0.087 | -0.008 | 0.03 | 0.062 | -0.146 | 0.007 | 0.026 | 0.015 | -0.006 | 0.092 | -0.01 | 0.006 | -0.007
14 | GOLGA6B (UniProt A6NDN3) | 0.015 | -0.003 | 0.2 | 0.149 | -0.006 | 0.078 | -0.086 | 0.102 | 0.101 | -0.004 | -0.019 | -0.054 | -0.002 | 0.018 | -0.086 | -0.048 | -0.053 | -0.074 | 0.043 | 0.065
15 | GOLGA1 (UniProt Q92805) | 0.081 | 0.086 | 0 | 0.007 | 0.121 | -0.061 | -0.019 | -0.04 | -0.031 | 0.071 | -0.027 | 0.051 | 0.035 | -0.017 | 0.011 | 0.028 | -0.093 | -0.017 | -0.18 | -0.024
16 | INTS5 (UniProt Q6P9B9) | 0.052 | -0.167 | 0.044 | 0.042 | 0.223 | 0.023 | 0.029 | -0.072 | 0.069 | -0.092 | 0.038 | -0.055 | 0.027 | 0.017 | -0.047 | 0.02 | -0.259 | 0.028 | 0.013 | 0.045
